Most compounds without a hit are left out; they make up all but 7.5% or so of the library.
FLuc modulator = qHTS profiling assay for firefly luciferase inhibitor/activator using purifed enzyme and Km concentrations of substrates (counterscreen for miR-21 project). purified FLuc, Km substrates, luminescence inhibition. Potency, µM (doses to about 57.5 µM), most hits filed as inhibitors. 6.9% of 360,000 active. AID 588342, 2011; note: nearly all actives have a fitted effect of over 55% in size
Target sequence (P08659 whole entry, looked up): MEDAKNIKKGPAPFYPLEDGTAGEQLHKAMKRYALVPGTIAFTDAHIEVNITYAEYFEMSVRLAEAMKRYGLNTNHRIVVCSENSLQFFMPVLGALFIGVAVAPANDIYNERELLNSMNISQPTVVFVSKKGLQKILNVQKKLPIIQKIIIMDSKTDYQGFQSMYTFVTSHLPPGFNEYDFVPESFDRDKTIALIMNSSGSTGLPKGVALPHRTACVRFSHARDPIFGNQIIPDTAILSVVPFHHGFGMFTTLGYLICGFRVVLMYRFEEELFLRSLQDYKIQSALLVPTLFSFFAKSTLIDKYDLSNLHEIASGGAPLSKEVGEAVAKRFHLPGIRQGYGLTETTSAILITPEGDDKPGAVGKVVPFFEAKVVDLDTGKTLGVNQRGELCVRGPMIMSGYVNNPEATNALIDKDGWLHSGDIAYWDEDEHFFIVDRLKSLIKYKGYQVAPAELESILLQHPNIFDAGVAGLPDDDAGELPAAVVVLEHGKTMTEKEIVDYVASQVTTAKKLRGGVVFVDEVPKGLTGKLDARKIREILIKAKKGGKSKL
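Biochemical qHTS of compounds, final roughly 60 µM downward over six points, against 10 nM purified firefly luciferase using Km concentrations of substrates (10 uM D-luciferin, 10 uM ATP) in Tris acetate pH 7.5 buffer; luminescence output.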
Rab9 promoter act = qHTS Assay for Rab9 Promoter Activators | Huh7 Rab9 promoter-luciferase reporter, luminescence, 24 h | Potency, µM (titrated, usually from 9.22 µM), most hits filed as activators | 2.8% of 320,000 active; note: nearly all actives have a fitted effect of over 60% in size
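Huh7 cells stably carrying Rab9 promoter–luciferase reporter, plated 1500 cells/well, compound added after 2 h and incubated 24 h at 37 °C; luciferase luminescence then read after 10 min with detection reagent.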
SMN2 splice up = qHTS Assay for Enhancers of SMN2 Splice Variant Expression. AID 1458, 2008. Potency, µM (series often up to 46.1 µM), most hits filed as activators. HEK293 SMN2-luciferase splicing reporter, luminescence, 30-36 h. 2.8% of 210,000 active; note: nearly all actives have a fitted effect of over 55% in size
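HEK293 cells carry an SMN2 minigene-luciferase reporter in which exon 7 inclusion puts luciferase in frame. Cells were seeded at 2000 cells/well, attached for 10-12 hours, then exposed to compounds for 30-36 hours at 37C before ONE-Glo luminescence.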
KinaseGlo FLuc = Counterscreen for Luciferase (Kinase-Glo TM) Inhibition. Potency, µM (series often up to 38.3 µM), most hits filed as inhibitors. Kinase-Glo luciferase, ATP luminescence, 8 min. Luciferin 4-monooxygenase (Photuris pensylvanica), Q27757. 0.28% of 200,000 active; note: nearly all actives have a fitted effect of over 60% in size
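Inhibition of Kinase-Glo luciferase light generation was assessed at 10 uM ATP in pH 7.2 imidazole buffer, with luminescence measured after eight minutes at ambient temperature.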
ELG1 genotoxic = qHTS screen for small molecules that induce genotoxicity in human embryonic kidney (HEK293T) cells expressing luciferase-tagged ELG1; AID 504466, 2011; 1.3% of 330,000 active; Potency, µM (titrated, usually from 46 µM), hits mostly activators; HEK293T ELG1-luciferase reporter, luminescence, 16 h; note: nearly all actives have a fitted effect of over 60% in size
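Genotoxic stress is detected as increased luminescence from luciferase-tagged ELG1 in HEK293T cells, measured with ONE-Glo after a 16 hr treatment at 37 °C.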
NPC1 promoter act = qHTS Assay for NPC1 Promoter Activators; Huh7 NPC1 promoter luciferase reporter, 24 h; Potency, µM (series often up to 9.22 µM), most hits filed as activators; 2.4% of 320,000 active; AID 485313, 2010; note: nearly all actives have a fitted effect of over 60% in size
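Quantitative HTS used a cell-based reporter: Huh7 cells stably bearing the NPC1 promoter upstream of luciferase were treated with compounds for 24 h, and promoter activation was read as luminescence.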
A number is an active result; – = inactive; ? = inconclusive; · = not tested or not shown; ! = repeats disagree. Calls come from the whole dose curve; as a rule, active = well fitted curve in the direction sought with a large enough effect; inconclusive = small, poorly fitted or top-dose-only effect, or another doubt; inactive = no such curve, though single readings can be large; an effect the other way counts as inactive or inconclusive.

SMILES	FLuc modulator	Rab9 promoter act	SMN2 splice up	KinaseGlo FLuc	ELG1 genotoxic	NPC1 promoter act
O=C(O)c1ccc(N/C(=N\S(=O)(=O)c2ccc(Cl)cc2)c2ccccc2)cc1	–	–	·	·	–	–
CC12COC3(C(N)=O)CC1CCC32C (stereo not drawn)	–	–	–	–	–	–
O=C(CSc1ccccc1)N1CCN(c2ccccc2)CC1	?	–	?	–	–	–
Nc1ccc(O)c2c1C(=O)c1ccccc1C2=O	?	–	–	13µM	–	–
Cc1cc(C)c2c(N)c(C(=O)c3ccccc3)oc2n1	24µM	·	–	–	·	·
Cc1cc(Br)cc2c(C(=O)NCC3CCCO3)cc(-c3cccs3)nc12 (stereo not drawn)	?	–	·	·	?	–
O=C(COC(=O)/C=C/c1ccccc1Cl)Nc1cccnc1Cl	·	·	·	·	–	·
CC1=NN(c2ccccc2)C(=O)C1N=Nc1ccccc1 (stereo not drawn)	2.4µM	?	14µM	–	?	?
Cc1ccc2c(CNCc3ccco3)cc(=O)oc2c1	23.9µM	?	12.6µM	–	?	?
O=C(NC1CCCC1)c1cc(-c2ccccc2Cl)on1	5.36µM	2.51µM	·	·	?	1.58µM
Fc1ccccc1OCCSc1ncnc2nc[nH]c12	?	?	?	–	?	–
CCOC(=O)c1noc2nc(C)n(CC(=O)NC(C)CC)c(=O)c12 (stereo not drawn)	–	·	·	·	·	·
O=C(c1cc(-c2ccc(F)cc2)on1)N1CCCC1	2.7µM	0.63µM	·	·	?	0.79µM
COc1cccc2sc(NN)nc12	?	–	–	–	–	–
COc1cc(OC)c(NC(=O)c2sc3ncn(CC(=O)N4CCOCC4)c(=O)c3c2C)cc1Cl	–	–	·	·	–	–
Cc1ccc2nc(/C(C#N)=C/c3ccc(O)c(O)c3)[nH]c2c1	19µM	?	·	·	?	–
CCn1cc(C(=O)OCc2ccccc2)c(=O)c2ccc(C)nc21	–	–	–	–	–	–
Cc1ccc2nc(-c3ccc(NC(=O)COc4c(C)ccc(C)c4C)cc3)sc2c1	19µM	·	?	·	·	·
CCN1N=C(c2ccccc2)Cn2c1nc1ccccc12	–	–	–	–	–	–
CCCc1ccc2oc(C(=O)N(C)Cc3nccs3)c(C)c2c1	15µM	?	·	·	23µM	?
c1ccc(OCc2cc(-c3ccccc3)no2)cc1	12µM	2.8µM	?	–	–	?
O=C(CSc1nnc2scc(-c3ccc(Cl)cc3)n12)Nc1cccc(C(F)(F)F)c1	–	·	–	·	·	·
CC(=C/c1ccco1)/C=N/N1CCN(c2ccccc2)CC1	2.69µM	1.78µM	?	10µM	?	2.51µM
CN1CCN(c2ccc(-c3ccnn3C(=O)Nc3ccccc3)cc2)CC1	17µM	3.5µM	10µM	–	?	?
COc1ccc(/C(C)=N/NC(=O)c2ccc(NS(=O)(=O)c3cccs3)cc2)cc1	21µM	–	·	·	–	–
SMILES	FLuc modulator	Rab9 promoter act	SMN2 splice up	KinaseGlo FLuc	ELG1 genotoxic	NPC1 promoter act
Cc1ccc(-c2nn(C)c(=O)c3ccccc23)cc1S(=O)(=O)N1CCCC1	–	–	–	–	16µM	–
O=C1C2C3C=CC(C4CC34)C2C(=O)N1/N=C/c1cccs1 (stereo not drawn)	16.9µM	–	–	–	–	–
COc1ccc(C2=NOC(C(=O)N3CCCc4ccccc43)C2)cc1 (stereo not drawn)	13.5µM	–	–	–	–	–
Cc1ccc(NC(=O)c2ccc([N+](=O)[O-])o2)cc1C	21µM	?	–	–	–	–
CCOC(=O)c1cn(CC)c2c(ccc3ccccc32)c1=O	24µM	–	·	·	–	–
C/C(=N\NC(=O)c1cc(-c2ccc(C)s2)[nH]n1)c1ccco1	21.3µM	–	11.2µM	–	–	–
O=C(Cn1ccsc1=NC(=O)C(F)(F)F)c1ccccc1	–	2.8µM	?	–	–	?
COC(=O)c1ccccc1S(=O)(=O)NNC(=O)c1nn(C)c(=O)c2ccccc12	·	·	·	·	–	·
O=C(NCCc1ccccc1)c1ccc2c(=O)[nH]c3c(C(=O)NCC4CCCO4)sc(=S)n3c2c1 (stereo not drawn)	?	–	·	·	–	–
N#Cc1ccc(-c2ccccc2)nc1SCC(=O)c1cccc(Cl)c1	–	–	–	–	–	–
COc1ccc(-c2cc(=O)n3[nH]cnc3n2)cc1	15µM	·	·	·	·	·
CN(C)c1ccc(N=Nc2ccc(S(=O)(=O)O)cc2)c2ccccc12	17µM	–	–	–	–	–
Cc1c(CCC(=O)N2CCC[C@H]2C(=O)O)c(=O)oc2cc3oc4c(c3cc12)CCCC4	12µM	–	·	·	?	–
COc1ccc(-c2cc(C(=O)Nc3ccn(Cc4ccc(C)cc4)n3)no2)cc1OC	–	·	–	·	·	·
c1ccc(-n2nnc3ccccc32)cc1	–	–	·	·	–	–
O=C(Cn1cnc2ccccc2c1=O)Nc1ccc2c(c1)OCCO2	9.53µM	1.78µM	12.6µM	–	?	2.24µM
CCc1sc(C(=O)Nc2ncccc2C)cc1C	?	–	·	·	–	–
COc1ccc(Nc2cc(C(=O)NCCCN3CCOCC3)c3ccccc3n2)cc1OC	17µM	–	–	–	–	–
CCC(C)[C@H](NC(=O)c1cc2cc(Cl)ccc2n1C)C(=O)N1CCC(C(=O)O)CC1 (stereo partly drawn)	–	–	·	·	–	–
CCc1ccc(-c2[nH]nc3nc(-c4cc(OC)ccc4OC)cc(C(=O)O)c23)cc1	1.9µM	·	·	·	·	·
CN1/C(=C\C=O)C(C)(C)c2ccccc21	–	–	–	–	–	–
CCOc1ccc(C(=O)c2cccs2)cc1	17µM	?	–	–	?	?
COc1cccc(-c2cc(C(=O)NCC3CCCO3)c3cc(Br)cc(C)c3n2)c1 (stereo not drawn)	2.69µM	–	·	·	?	–
CC(=O)Nc1ccc(S(=O)(=O)Nc2nc3ccccc3nc2Nc2ccc(S(N)(=O)=O)cc2)cc1	?	–	–	–	–	–
COc1ccc(-c2nc(CNC(=O)NC3CCCCC3)c(C)o2)c(OC)c1	–	·	·	·	·	·
CCOc1ccc(CNS(=O)(=O)c2ccc(-c3cc(C(F)(F)F)on3)s2)cc1	–	·	·	·	·	·
COc1ccc(OCCSc2nc3nc(C)cc(C)n3n2)cc1	–	–	–	–	–	–

High-throughput results from PubChem BioAssay.
